# Data: PubChem BioAssay AID2546 (National Center for Advancing Translational Sciences (NCATS), 2010)
# The campaign covered roughly 310,000 compounds. About 11,000 (3.5%) were called active. About 8% were inconclusive and are not listed. The sample as a whole holds a higher share of actives than the screen did. Unmarked numbers belong to inactive results. Calls come from the whole dose curve; as a rule, active = well fitted inhibition curve with a large enough effect; inconclusive = small, poorly fitted or top-dose-only effect, or effect the other way; inactive = flat fitted curve, though single readings scatter.
# Test: VP16 counterscreen qHTS for inhibitors of ROR gamma transcriptional activity;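 note: Gal4-VP16 expression switched on by copper sulfate through the metallothionein promoter; nearly all actives have a fitted effect of over 50% in size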
# Details: Drosophila S2 Gal4-VP16 UAS-luciferase, luminescence, 20 h; series mostly up to 53.6 µM; activity, negative = inhibition: at the top concentration
# % is set by controls: 0 for no effect and ±100 for the full control effect; potency is the fitted concentration of half-maximal effect.
SMILES,"activity, negative = inhibition",Potency
COc1ccc(/C=N/Nc2ncnc3sc4c(c23)CCCC4)cc1O,–,4.47 µM (active)
Cc1cccn2c(=O)c3cc(C(=O)NCCN4CCOCC4)c(=N)n(Cc4cccnc4)c3nc12,-1.41% (inactive),–
COc1ccc(CC(=O)N2N=C(C)CC2(O)C(F)(F)F)cc1 (configuration not stated),–,8.91 µM (active)
CC(C)Nc1ccc(-n2nc3ccccc3[n+]2[O-])cc1,–,10 µM (active)
CN(C)/N=C/c1cn(-c2ccccc2)nc1-c1cccnc1,-6.24% (inactive),–
CCOC(=O)c1[nH]cnc1C(=O)Nc1ccccc1C,-6.62% (inactive),–
O=C(Nc1ccc(Br)cc1)c1cc(S(=O)(=O)Nc2ccccn2)ccc1Cl,-5.39% (inactive),–
COc1cccc(CNc2nc(C(F)(F)F)nc3ccccc23)c1,-10.5% (inactive),–
Cc1ccc(S(=O)(=O)c2nc(-c3cccs3)oc2NCc2cccnc2)cc1,3.93% (inactive),–
FC(F)(F)c1nnc2c3ccccc3c(Cl)nn12,-10.7% (inactive),–
COCc1nc2ccccc2n1Cc1ccccc1Br,–,5.62 µM (active)
COc1ccc(-n2nc(C(=O)NCC(=O)N3CCCCCC3)c3ccccc3c2=O)cc1Cl,1.85% (inactive),–
CCC(O)CNc1nc(-n2nc(C)cc2C)nc2sc3c(c12)CC(C)(C)OC3 (configuration not stated),–,3.98 µM (active)
CC(C)(C)OC(=O)N/N=C/c1cn(-c2ccccc2)nc1-c1cccnc1,-14% (inactive),–
Cc1ccc(CNC(=O)CCS(=O)(=O)c2ccc3c(c2)CC(C)N3C(=O)C2CC2)o1 (configuration not stated),-9.65% (inactive),–
Cc1c(C)c(C)c2[nH]c(=S)[nH]c2c1C,–,10 µM (active)
CC(Oc1ccc(Br)cc1Br)C(=O)NC1CCCC1 (configuration not stated),-2.5% (inactive),–
CCOc1ccc(CCNC(=O)Nc2ccccc2)cc1OCC,6.47% (inactive),–
Cc1ccc(CSc2nsc(C)c2C#N)cc1,1.45% (inactive),–
CC(=O)c1cccc(NC(=O)CN2C(=O)c3cccnc3Oc3ccc(Cl)cc32)c1,8.7% (inactive),–
COc1ccccc1C1C2=C(COC2=O)Nc2cc3c(cc21)OCO3 (configuration not stated),2.3% (inactive),–
O=C(C1CCCO1)N1CCN(C(=S)Nc2cccc(Cl)c2)CC1 (configuration not stated),4.52% (inactive),–
OC(c1nc2ccc(F)cc2[nH]1)C(O)c1nc2ccc(F)cc2[nH]1 (configuration not stated),-3.31% (inactive),–
O=C(NCC(=O)N1CCN(c2ncc(C(F)(F)F)cc2Cl)CC1)c1ccc(Br)o1,-12.2% (inactive),–
O=S(=O)(c1cccc(-c2nnc3n2CCCCC3)c1)N1CCOCC1,-5.04% (inactive),–
C/C(=N\NC(=O)c1ccoc1C)c1ccccc1O,–,0.708 µM (active)

SMILES,"activity, negative = inhibition",Potency
O=c1c([N+](=O)[O-])cc(C(F)(F)F)cn1Cc1cccc(Cl)c1,-12.8% (inactive),–
COc1ccccc1N1CC(C(=O)Nc2nnc(SCC(=O)NCC3CCCO3)s2)CC1=O (configuration not stated),-2.2% (inactive),–
COc1ccc(N2CCN(C(=O)[C@@H](NC(=O)c3cc(OC)cc(OC)c3)C(C)C)CC2)cc1,3.33% (inactive),–
S=C(Nc1ccc(Cl)cc1Cl)N1CCCC1,-3.36% (inactive),–
Cc1c(C)c2ccc(OCC(=O)N3CCC(C(=O)O)CC3)c(C)c2oc1=O,-14.8% (inactive),–
COc1ccc(/C=C/C(=O)NC(=S)N2CCCC(C(N)=O)C2)cc1 (configuration not stated),-11.2% (inactive),–
COc1cccc(/C=C/c2ccc3ccccc3n2)c1OC(C)=O,–,5.01 µM (active)
O=C(O)c1ccc(/C=N/NC(=S)NCc2ccccc2)cc1,-14.7% (inactive),–
CN(C)S(=O)(=O)c1cccc(NC(=O)Cc2ccsc2)c1,-16.8% (inactive),–
C/C(=N\c1nc2ccccc2n1C)c1cc(Cl)ccc1O,-2.88% (inactive),–
Cc1cccc(CCNS(=O)(=O)c2ccc3c(c2)NC(=O)CO3)c1,10.3% (inactive),–
CC(C)C[C@@H](COc1ccccc1)N1CCN(CC(C)C)CCC1=O,-0.104% (inactive),–
CCOc1cc(NC(=O)c2ccccn2)c(OCC)cc1NC(=O)c1ccc(OC)cc1,4.71% (inactive),–
Cc1ccc(C(=O)N/C(=C\c2cn(S(=O)(=O)N(C)C)c3ccccc23)C(=O)N2CCCC2)cc1,-3.97% (inactive),–
Cc1cccc(C(=O)N2CCCC(Nc3ccc(C(C)C)cc3)C2)n1 (configuration not stated),-6.89% (inactive),–
Cc1ccc(NC(=O)CSCC(=O)NC2CCCCC2)cc1,-17% (inactive),–
O=C(N/N=C/c1cccc2cccnc12)[C@H]1C[C@@H]1c1ccccc1,–,8.91 µM (active)
O=C(CSc1ncn[nH]1)Nc1nsc(-c2ccccc2)n1,3.14% (inactive),–
O=C1CCN(CCc2ccccc2)CCN1CCOc1ccccc1,7.5% (inactive),–
O=C(Nc1nc2ccc([N+](=O)[O-])cc2s1)c1ccncc1,-3.85% (inactive),–
CC(=O)N1c2ccc(S(=O)(=O)N3CCC(C(=O)NCc4ccc(F)cc4)CC3)cc2CC1C (configuration not stated),24.4% (inactive),–
c1coc(CNc2ncnc3ccccc23)c1,–,10 µM (active)
COc1cc(NC(=S)NCc2ccc(S(N)(=O)=O)cc2)cc(OC)c1,10.1% (inactive),–
CCN(CC)CCCNC(=O)COc1ccc2oc3c(c2c1)CCCC3,3.68% (inactive),–
COc1ccccc1NC(=O)CSc1nc2sc3c(c2c(=O)n1-c1ccccc1)CCN(C)C3,2.43% (inactive),–
CCc1ccc(-c2cc(C)no2)cc1S(=O)(=O)NCCc1ccc(S(N)(=O)=O)cc1,-22.4% (inactive),–
